TGFb inhibitor – inhibitors of TGF-b signaling; HepG2 CAGA-GFP TGF-b/SMAD3 reporter, GFP fluorescence, 18 h; TGF-beta stimulated, 500 pg/mL final; Potency, µM (titrated, usually from 46.1 µM), for inactives: top-dose activity, negative = inhibition, usual class: inhibitors; actives 1.2% (n = 410,000); AID 588855; also: potency is read from the fitted curve at half-maximal effect; % is scaled to controls: 0 for no effect and ±100 for the full control effect; nearly all actives have a fitted effect of over 65% in size
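Cell-based qHTS in HEPG2 carrying a CAGA-GFP Smad reporter; compounds added before 500 pg/mL final TGF-beta, 18 h incubation at 37 degrees C, GFP fluorescence quantified per cell by imaging cytometry.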
HepG2 viability – kills HepG2 cells in TGF-b inhibitor counter-screen; Potency, µM (titrated, usually from 46.1 µM), inactives show top-dose activity change, negative = cytotoxicity, actives largely listed as cytotoxic; HepG2 CAGA-GFP viability, ATP luminescence, 18 h; actives 0.76% (n = 410,000); also: potency is read from the fitted curve at half-maximal effect
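CellTiter-Glo luminescence gave cytotoxicity after 18 hours at 37 degrees C. The cells were HepG2 CAGA-GFP in 1% FBS DMEM, stimulated with 500 pg/mL TGF-beta after compound addition. %Activity was normalised to no-cell wells (complete cell-killing) and DMSO (no toxicity), and curves were fitted and classified.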
TDP1 cell noCPT – qHTS for Inhibitors of human tyrosyl-DNA phosphodiesterase 1 (TDP1): qHTS in cells in absence of CPT; actives 15% (n = 420,000); AID 686978, 2013; DT40 Tdp1-/- hTDP1 cells, no CPT, ATP luminescence, 48 h; Potency, µM (top dose mostly 46.2 µM), without a hit: at the highest dose activity change, negative = growth inhibition, most hits filed as inhibitors; also: potency is read from the fitted curve at half-maximal effect; % is scaled to controls: 0 for no effect and ±100 for the full control effect; nearly all actives have a fitted effect of over 55% in size
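Camptothecin absent (DMSO only). Human TDP1-complemented DT40 knockout cells, 400 cells/well, 37 °C for minimum 48 hr; ATP measured via CellTiter-Glo, 30 min dark incubation, luminescence.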
ASM inhibitor – inhibitors of human secretory acid sphingomyelinase; P17405; placental ASM, HMU-PC fluorogenic substrate, 60 min; Potency, µM (highest dose often 57.5 µM), for the others: at the highest dose activity change, negative = inhibition, usual class: inhibitors; actives 0.006% (n = 340,000); also: potency is read from the fitted curve at half-maximal effect
Target sequence (P17405 47-631 limits assumed): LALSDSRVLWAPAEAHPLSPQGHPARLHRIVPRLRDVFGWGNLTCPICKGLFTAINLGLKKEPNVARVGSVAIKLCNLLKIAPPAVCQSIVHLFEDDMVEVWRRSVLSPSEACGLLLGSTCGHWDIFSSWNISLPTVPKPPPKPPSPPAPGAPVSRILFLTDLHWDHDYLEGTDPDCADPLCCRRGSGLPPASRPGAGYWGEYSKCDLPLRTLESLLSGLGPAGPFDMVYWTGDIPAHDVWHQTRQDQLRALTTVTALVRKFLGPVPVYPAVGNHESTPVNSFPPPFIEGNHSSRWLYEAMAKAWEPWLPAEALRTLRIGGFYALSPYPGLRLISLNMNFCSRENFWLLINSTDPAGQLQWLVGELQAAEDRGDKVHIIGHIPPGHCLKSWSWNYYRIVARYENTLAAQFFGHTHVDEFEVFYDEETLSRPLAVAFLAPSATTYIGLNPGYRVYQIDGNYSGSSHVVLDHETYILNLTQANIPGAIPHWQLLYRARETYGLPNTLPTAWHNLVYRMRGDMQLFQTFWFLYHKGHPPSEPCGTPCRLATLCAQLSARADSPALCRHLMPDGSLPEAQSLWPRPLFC
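HMU-PC0 cleavage (9 uM final) by human placental ASM, 60 min at 37 °C following 10 min compound exposure at RT; stopped at pH 10, fluorescence Ex 386/Em 447 nm.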
TDP1 cell CPT – growth inhibition of DT40 Tdp1-/-;hTDP1 cells with camptothecin (screen for TDP1 inhibitors). chicken DT40 Tdp1-/-;hTDP1 cells + 20 nM CPT, ATP luminescence, 48 h. Potency, µM (doses to about 46.2 µM), without a hit: at the highest dose activity change, negative = growth inhibition, usual class: inhibitors. actives 12% (n = 420,000); also: potency is read from the fitted curve at half-maximal effect; % is scaled to controls: 0 for no effect and ±100 for the full control effect; nearly all actives have a fitted effect of over 55% in size
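Chicken DT40 Tdp1-/- cells complemented with human TDP1, 400 cells/well, exposed to compounds plus 20 nM camptothecin for at least 48 h at 37 C; viability read as ATP content by CellTiter-Glo luminescence.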
IL-1B inflam inh – inflammasome signaling inhibition, IL-1 beta readout; THP-1 LPS/ATP IL-1B secretion, AlphaLISA, 16 h; hits give low values; activity change, % at 57.5 µM; actives 4.7% (n = 360,000); AID 743279; in the data active = activity change below about -50%; inconclusive = mostly about -30% to -49%; also: % is scaled to controls: 0 for no effect and ±100 for the full control effect
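Secreted IL-1B measured by AlphaLISA bead assay after 16 h compound exposure of THP-1 cells; compounds (final up to 57.5 uM) added 1 h before LPS (250 ng/mL) and ATP (1.25 mM) stimulation; lower signal means less secretion.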
* hit, by the source's call; i = inactive; u = inconclusive; x = no result given; [ ] = dose if it differs, or a comment. Rows were chosen to be rich in hits. Some 19% of all compounds tested hit in one or more screens of this group. Unless noted, calls follow the shape of the dose curve; as a rule, active = well fitted curve in the direction sought with a large enough effect; inconclusive = small, poorly fitted or top-dose-only effect, or another doubt; inactive = no such curve, though single readings can be large; an effect the other way counts as inactive or inconclusive.

SMILES | TGFb inhibitor | HepG2 viability | TDP1 cell noCPT | ASM inhibitor | TDP1 cell CPT | IL-1B inflam inh
C[C@H]1CN([C@@H](C)CO)C(=O)CCCn2nncc2CO[C@H]1CN(C)S(C)(=O)=O | -7.2% | -0.2% | -0.5% | x | -2.9% | -5.6
CN1CCN(C(=O)/C(=C/c2cccnc2)NC(=O)c2cccc(Br)c2)CC1 | 11.3% | -2.3% | 2.2% | 0.3% | 9.0% | 20.7
CCOCN(C(=O)CSc1nc2ccccc2[nH]1)c1c(C)cccc1CC | -40.0% | -43.5% | 23.1µM* | x | 14.6µM* | x
O=C(O)c1cc(S(=O)(=O)NC23CC4CC(CC(C4)C2)C3)ccc1Cl | 19.5% | 27.1% | 2.6% | 2.5% | 6.7% | -2.4
CCOc1ccccc1C(=O)Nc1nnc(CC)s1 | -4.8% | -8.6% | 20.6µM* | -3.9% | 16.4µM* | 14.1
O=C(c1ccco1)N1CCN(C(=O)c2cc(-c3ccncc3)nc3ccc(Br)cc23)CC1 | 0.0% | -4.3% | 9.2µM* | 1.3% | 20.6µM* | 0.0
COc1ccc(NC(=O)CCNC(=O)C2CCN(S(=O)(=O)c3ccccc3)CC2)cc1OC | -28.6% | -19.5% | 0.4% | x | -22.5% | 16.8
O=S(=O)(Nc1cccnc1)c1cccnc1 | -7.5% | 0.8% | 0.5% | 6.2% | -0.9% | 1.7
COc1cccc(-c2nc3ccc(C(=O)NC(C)Cc4cccnc4)cc3o2)c1 (configuration not stated) | 3.0% | 0.1% | u | 0.8% | 9.2µM* | u
c1ccc(-c2nc(NCC3CCCO3)c3ccccc3n2)nc1 (configuration not stated) | -16.2% | -24.5% | 4.61µM* | 1.4% | 5.17µM* | 52.5
CC1CCN(S(=O)(=O)c2ccc3c(c2)C(Cl)(Cl)C(=O)N3)CC1 | u | -55.8% | 16.4µM* | x | 10.3µM* | -28.1
COc1cc(C2C(C#N)=C(N)Oc3n[nH]c(C)c32)ccc1OC(=O)c1ccccc1 (configuration not stated) | -5.5% | -1.9% | -14.8% | -0.5% | -16.8% | -11.6
CCOc1ccc(Cc2nnc(SCC(=O)Nc3ccc(C(C)=O)cc3)[nH]c2=O)cc1 | 0.0% | 0.1% | 20.4% | 0.5% | 1.4% | 17.9
COc1ccc(OCC(O)CN2CCN(c3ccc(Cl)cc3)CC2)cc1 (configuration not stated) | -13.9% | 0.8% | u | -2.9% | -24.4% | 14.7
Oc1cccc(Nc2nc(NCC3CCCO3)c3ccccc3n2)c1 (configuration not stated) | u | -26.7% | 14.6µM* | -5.2% | 16.4µM* | x
O=C1Nc2ccccc2SC1c1ccccc1 (configuration not stated) | 16.8% | -4.2% | -17.5% | -3.7% | -5.4% | -15.2
COc1ccc(NC(=O)c2cc(-c3ccc(C)o3)nc3ccccc23)cc1OC | 4.1% | -72.2% | 16.4µM* | 0.6% | 18.4µM* | u
CC(C)Nc1nnc(SCC(=O)Nc2ccc3c(c2)C(=O)c2ccccc2C3=O)s1 | 2.0% | 1.1% | 18.4µM* | -16.9% | u | -10.7
CCCN1C(=O)CN(C2CCCCCC2)C(=O)C1c1ccc(C)cc1 (configuration not stated) | -27.2% | 1.7% | u | 7.0% | u | 12.9
Cc1nn(C)cc1CN(C)C(=O)c1nn2c(c1Br)NC(c1cccs1)CC2C(F)(F)F (configuration not stated) | -16.7% | -2.1% | 14.6µM* | 2.7% | u | 30.9
N#CC1CC(c2ccccc2)Nc2cc(Cl)ccc2N1 (configuration not stated) | u | -84.4% | 10.3µM* | 4.6% | 16.4µM* | 0.6
C=CCN1C(=O)C(Cc2ccccc2Cl)SC1=Nc1ccc(C(=O)O)cc1 (configuration not stated) | -2.7% | -10.3% | 24.9% | 0.4% | 2.9% | -7.1
CCCCCNc1nc2c(-c3ccccc3)nnn2c2ccccc12 | -4.6% | 4.7% | -26.2% | x | 0.4% | x
CSC1=N/C(=C\c2ccc(F)cc2)C(=O)S1 | 14.4% | -11.0% | -21.8% | -2.4% | 1.2% | 16.8
Cc1cccc(NC(=O)CSc2nnc(-c3cc(C)n(-c4ccccc4)c3C)o2)c1C | -8.1% | -22.9% | u | -4.9% | -8.4% | -79.8*
SMILES | TGFb inhibitor | HepG2 viability | TDP1 cell noCPT | ASM inhibitor | TDP1 cell CPT | IL-1B inflam inh
Cn1c(=O)c2c(ncn2Cc2ccc(Cl)cc2)n(C)c1=O | -1.0% | 1.7% | 16.4µM* | 0.6% | 5.8µM* | 8.0
COc1ccc(OC)c(NS(=O)(=O)c2ccccc2)c1 | 25.6% | -6.5% | -25.2% | x | u | x
Cn1c(N/N=C/c2cc3ccccc3nc2Cl)nc2ccccc21 | 147.4% | 5.62µM* | 2.59µM* | -1.3% | 3.26µM* | 11.4
COCCCNC(=O)CSc1nc2cc(S(=O)(=O)N3CCCCC3)ccc2o1 | -18.0% | 0.2% | -29.7% | 3.3% | -14.8% | 2.8
Cc1ccc(NC(=O)C2CCN(C(=O)c3cnn(-c4ccccc4)c3-n3cccc3)CC2)cc1C | u | -29.0% | u | x | 18.4µM* | x
CS(=O)(=O)N1CCCCC1c1cc(C(=O)Nc2cccc3c2CCCC3)no1 (configuration not stated) | 18.4% | -20.8% | 9.2µM* | x | 14.6µM* | -6.4
O=C(CSc1cccc[n+]1[O-])c1cc2ccccc2o1 | u | -41.8% | u | 2.2% | 20.6µM* | -12.0
O=[N+]([O-])c1c(NCCCO)cc(N2CCCCCC2)c2nonc12 | u | -26.8% | u | -4.5% | -17.4% | 1.2
CC(C)c1ccc(NC(=O)c2ccc(CN3CC(=O)N4CCCCC4C3=O)cc2)cc1 (configuration not stated) | -25.5% | -30.1% | 16.4µM* | x | u | x
Cc1nc2ccccn2c1-c1csc(Nc2cccc(C(=O)O)c2)n1 | -0.2% | -2.1% | -7.6% | -0.1% | 2.3% | 29.8
OC(c1ccc(Cl)cc1)c1ncc(-c2cccc(F)c2)[nH]1 (configuration not stated) | -5.8% | -7.2% | u | x | u | -8.5
CC(=O)Nc1ccccc1-c1nc(CNC(=O)c2ccc(-n3cccn3)cc2)c(C)o1 | x | x | -20.4% | x | -13.3%[9.04 µM] | x
CC1=CC2CC1C1C(=O)N(c3ccc(S(=O)(=O)Nc4nc(C)cc(C)n4)cc3)C(=O)C21 (configuration not stated) | 8.2% | 1.1% | -1.2% | 4.8% | 26.2% | 23.8
O=c1cc(CN2CCN(c3ccccc3)CC2)nc2scc(-c3ccccc3)n12 | 0.0% | 9.0% | 23.1µM* | -2.5% | u | 42.1
COc1cccc(/C=N/NC(=O)CSc2nnc(C)n2-c2ccccc2)c1O | -7.9% | -28.0% | u | -0.1% | u | 94.3
